Only a selection was taken, and hits are over-represented in it overall.
mHTT-CaM PPI inh = mutant huntingtin-calmodulin interaction inhibitors – biochemical, AlphaScreen, primary screen | actives 3.6% (n = 190,000) | inhibition, % at 15 µM | AlphaScreen His-mHTT/GST-CaM binding, luminescence | P42858
Pf apPOL inh = Pf-apPOL inhibitors, biochemical, fluorescence | Plasmodium falciparum apicoplast DNA polymerase (apPOL) | Recombinant Pf-apPOL, molecular beacon fluorescence, 1.5 h | actives 0.25% (n = 210,000) | inhibition, % at 10 µM
Large screens that a line does not name were inactive; ! = not active in a repeat. No stated cut-off is given here; in the data, active means inhibition above about 50%; inactive means the rest.

O=[N+]([O-])c1ccc(Nc2ccc(F)cc2)cc1	none (no result: mHTT-CaM PPI inh)
COc1ccc(OC)c(C2Nc3ccc4ncccc4c3C3=C2C(=O)CC(C)(C)C3)c1 (configuration not stated)	none
CCOc1ccc(C2C(C(=O)Nc3ccccc3OC)=C(C)Nc3nnnn32)cc1 (configuration not stated)	none
Nc1nc(NC(=O)c2ccc(Cl)cc2)nn1-c1ccccc1	none
O=C(C1CCCC1)N1CCCC2(CC(c3cccc(Cl)c3)=CO2)C1 (configuration not stated)	none
CCCN1C(=O)C(=O)c2cc(Br)ccc21	none
COc1ccc(NC(=O)c2cc3c(CO)cnc(C)c3oc2=Nc2cc(OC)ccc2OC)cc1	none
COc1ccc2cccc(NC(=O)c3ccco3)c2n1	none
O=C(NC1CCCC1)C1CCc2sc(C(=O)N3CCCCC3)cc2C1 (configuration not stated)	none
CC(=O)Nc1nonc1N1C(=N)S/C(=C\c2ccc(-c3ccc(F)cc3)o2)C1=O	mHTT-CaM PPI inh 62.0
OCCNc1nc(Cl)nc(Nc2ccc(I)cc2)n1	none
O=[N+]([O-])c1ccc(C2=Nc3ccc(Cl)cc3ON2)cc1	none
CN(C)c1ccc(Nc2nc(-c3ccccn3)cs2)cc1	mHTT-CaM PPI inh 100
Cc1ccc(Nc2nccc(C3CCCN(C(=O)C4CCC4)C3)n2)cc1 (configuration not stated)	none
COc1cc2c(cc1OC)C(C(=O)Nc1ccc(F)cc1)C1c3ccccc3CCN1C2=O (configuration not stated)	none
COc1ccc2c(c1)N1CCN(c3ccc(F)cc3)CC1C(C(=O)NC(C)C)C2 (configuration not stated)	none
CCN(CC)c1ccc(NC(=O)c2ccc(OC)c([N+](=O)[O-])c2)cc1	mHTT-CaM PPI inh 61.9
O=C(c1cccnc1)N1CCC(n2nc(-c3ccsc3)ccc2=O)CC1	none
CC(=O)Oc1ccc2c(=O)c(Oc3ccccc3Br)c(C(F)(F)F)oc2c1	mHTT-CaM PPI inh 52.1
N/C(=N\N=C(/N)c1ccccn1)c1ccccn1	mHTT-CaM PPI inh active
Cc1ccc(CC(=O)N2CCCCC2c2nncn2CC2CC2)cc1 (configuration not stated)	none
O=C(NCc1n[nH]c(=O)c2ccccc12)c1cc(-c2ccco2)[nH]n1	Pf apPOL inh 78
CNc1nccc(N2CCC(CC(=O)NCCOC)CC2)n1	none
COc1cccc(CNc2ncccn2)c1OC	none
Cc1ccc(F)cc1NC(=O)CSc1cccc2cccnc12	none
Cc1ccc(NC(=O)N2CC3CC(NS(=O)(=O)c4ccccc4)C2C3)c(C)c1 (configuration not stated)	none
Cc1ccsc1C1C(C#N)=C(N)SC(N)=C1C#N	none
Cc1cc(C2(c3ccc(O)c(C)c3)C(=O)Nc3c(C)cc([N+](=O)[O-])cc32)ccc1O	mHTT-CaM PPI inh 86
CC(=O)N(c1ccc(F)cc1)c1nc(-c2cc3ccccc3oc2=O)cs1	none
Cc1ccccc1C1C(C#N)=C(N)OC2=C1C(=O)CC(C)(C)C2 (configuration not stated)	none
O=C(Nc1cccc(Cl)c1)c1ccc(F)c(S(=O)(=O)NCc2cccs2)c1	none
CC1CCN(C(=O)C2CCN(c3cncnc3N(C)C)CC2)CC1	none
COc1ccc(-c2c([C@H]3[C@@H]4C=CCC[C@@]4(C)C(=O)N3Cc3ccccc3)ccc3ccccc23)cc1OC	mHTT-CaM PPI inh 100
Cn1nc(C(=O)NCc2ccccc2)c2c1CCN(C(=O)COc1ccccc1)C2	mHTT-CaM PPI inh 56
COc1cc(/C=C(\C#N)c2nc3ccccc3[nH]2)cc(Br)c1O	none
COc1cc(/C=C2\C(=O)NN(c3ccc(I)cc3)C2=O)cc(OC)c1O	mHTT-CaM PPI inh 61
Cc1cc(C)c2oc(=O)n(C3CCN(C(=O)COc4ccccc4)CC3)c2c1	mHTT-CaM PPI inh 73
CN(C)c1nc2cc(C(=O)N3CCCC3)sc2n1-c1ccccc1	mHTT-CaM PPI inh 50
Cc1cc(=O)oc(C)c1C(=O)NCc1cccs1	none
O=C(c1ccc(F)c(Cl)c1)N1CCC(n2c(-c3ccoc3)nc3cccnc32)C1 (configuration not stated)	mHTT-CaM PPI inh 99
Cc1ccc(NC(=O)c2ccc(F)c(S(=O)(=O)NCc3ccccc3)c2)cc1F	none
S=C(Nc1ccc(Br)c(Cl)c1)N1CCCCC1	none (no result: mHTT-CaM PPI inh)
OC(=C(C(=S)Nc1ccccc1)[n+]1ccccc1)c1ccccc1	none
CCCCCCCCCCCCCCCCCC(=O)c1cccs1	none (no result: mHTT-CaM PPI inh)
Cc1ccc(SC[C@H](CC(C)C)N2CCN(CCc3ccccc3)CCC2=O)cc1	mHTT-CaM PPI inh 80
COC(=O)Nc1ccc(S(=O)(=O)N2CCCC(C(=O)N3CCCC4CCCCC43)C2)cc1 (configuration not stated)	none
Cc1ccnc(Nc2nc(-c3ccccn3)cs2)c1	mHTT-CaM PPI inh 100
